This is part of a sample that, as a whole, favours compounds with a hit. Of some 83,000 tested, about 20% had one in any assay.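 Results are percent growth after 48 hours of single-concentration exposure. 100 means growth as in untreated cells, lower positive values show inhibition; negative values down to -100 show cell death.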 Calls of active or inactive are those of the source. The calls were made as follows: active = growth percent below 10; inactive = the rest.
Experiments:
Test in all cases: NCI-60 one-dose screen, 48 h (100 = growth as untreated, 0 = no growth, -100 = all killed)
Settings in all cases: 10 µM unless noted
RPMI-8226 leukemia = test system: RPMI-8226 leukemia
OVCAR-8 ovarian = test system: OVCAR-8 ovarian
OVCAR-5 ovarian = test system: OVCAR-5 ovarian
OVCAR-4 ovarian = test system: OVCAR-4 ovarian
SK-OV-3 ovarian = test system: SK-OV-3 ovarian
IGROV1 ovarian = test system: IGROV1 ovarian
OVCAR-3 ovarian = test system: OVCAR-3 ovarian
HS 578T breast = test system: HS 578T breast
NCI/ADR-RES ovarian = test system: NCI/ADR-RES ovarian
T-47D breast = test system: T-47D breast
BT-549 breast = test system: BT-549 breast
MDA-MB-435 melanoma = test system: MDA-MB-435 melanoma
SW-620 colon = test system: SW-620 colon
MCF7 breast = test system: MCF7 breast
HCT-116 colon = test system: HCT-116 colon
HCC-2998 colon = test system: HCC-2998 colon
KM12 colon = test system: KM12 colon

Measured: growth

Cc1c2c(c(C)c3c1oc1cc(O)ccc13)C(=O)N(CCN1CCCCC1)C2=O
inactive: RPMI-8226 leukemia 74.6% | OVCAR-8 ovarian 64.2% | OVCAR-5 ovarian 114% | OVCAR-4 ovarian 94.1% | SK-OV-3 ovarian 105% | IGROV1 ovarian 82.8% | OVCAR-3 ovarian 99.1% | HS 578T breast 89.8% | NCI/ADR-RES ovarian 81.7% | T-47D breast 91.1% | BT-549 breast 97.7% | MDA-MB-435 melanoma 93.3% | SW-620 colon 67.8% | MCF7 breast 90.3% | HCT-116 colon 67.4% | HCC-2998 colon 93.6% | KM12 colon 83.9%

CCN(CC)c1ccc2nc3c4ccccc4c(=NC(=O)c4ccccc4-c4c5ccc(N(CC)CC)cc5[o+]c5cc(N(CC)CC)ccc45)cc-3oc2c1
inactive: OVCAR-8 ovarian 43.8% | OVCAR-5 ovarian 73% | SK-OV-3 ovarian 78.9% | HS 578T breast 63.3% | NCI/ADR-RES ovarian 51.5% | T-47D breast 63.6% | BT-549 breast 60.1% | HCC-2998 colon 15.9%
active: RPMI-8226 leukemia 1.89% | OVCAR-4 ovarian -47.4% | IGROV1 ovarian -66.6% | OVCAR-3 ovarian -50.1% | MDA-MB-435 melanoma -86.2% | SW-620 colon -38.7% | MCF7 breast -87.6% | HCT-116 colon -26.8% | KM12 colon -3%

Cc1cc(C)c(-c2c(C)cc(C)cc2CBr)c(CBr)c1
inactive: RPMI-8226 leukemia 50.2% | OVCAR-8 ovarian 68.3% | OVCAR-5 ovarian 97.1% | OVCAR-4 ovarian 74.1% | SK-OV-3 ovarian 101% | IGROV1 ovarian 90.3% | OVCAR-3 ovarian 90.9% | HS 578T breast 86.6% | NCI/ADR-RES ovarian 72.2% | T-47D breast 69.8% | BT-549 breast 79.2% | MDA-MB-435 melanoma 77% | SW-620 colon 78.5% | MCF7 breast 67.1% | HCT-116 colon 49.4% | HCC-2998 colon 103% | KM12 colon 80.3%

Cc1cccc(NC(=O)CSc2nc3ccccc3[nH]2)c1
inactive: RPMI-8226 leukemia 99.8% | OVCAR-8 ovarian 103% | OVCAR-5 ovarian 106% | OVCAR-4 ovarian 93.2% | SK-OV-3 ovarian 95.9% | IGROV1 ovarian 97.6% | OVCAR-3 ovarian 107% | HS 578T breast 90.7% | NCI/ADR-RES ovarian 98.4% | T-47D breast 88.9% | BT-549 breast 104% | MDA-MB-435 melanoma 103% | SW-620 colon 101% | MCF7 breast 92% | HCT-116 colon 107% | HCC-2998 colon 102% | KM12 colon 100%

CCc1ccccc1NC(=O)/C(C#N)=C/c1ccc(OC)cc1
inactive: RPMI-8226 leukemia 91% | OVCAR-8 ovarian 89.5% | OVCAR-5 ovarian 100% | OVCAR-4 ovarian 94.3% | SK-OV-3 ovarian 105% | IGROV1 ovarian 115% | OVCAR-3 ovarian 92.6% | HS 578T breast 92.6% | NCI/ADR-RES ovarian 97.8% | T-47D breast 88.7% | BT-549 breast 112% | MDA-MB-435 melanoma 110% | SW-620 colon 94.4% | MCF7 breast 106% | HCT-116 colon 89.1% | HCC-2998 colon 98.1% | KM12 colon 91.4%

CC(=O)OC1CCC2(C)C(=CC3C4CCC(=O)C4(C)CCC32)C1 (centres undefined)
inactive: RPMI-8226 leukemia 89.3% | OVCAR-8 ovarian 97.3% | OVCAR-5 ovarian 100% | OVCAR-4 ovarian 103% | SK-OV-3 ovarian 105% | IGROV1 ovarian 105% | OVCAR-3 ovarian 109% | HS 578T breast 119% | NCI/ADR-RES ovarian 104% | T-47D breast 105% | BT-549 breast 95.9% | MDA-MB-435 melanoma 116% | SW-620 colon 104% | MCF7 breast 97.6% | HCT-116 colon 100% | HCC-2998 colon 102% | KM12 colon 107%

O=C(c1ccccc1)c1c(/C=C/c2ccc(Cl)cc2)nc2ccccc2c1/C=C/c1cccs1
inactive: RPMI-8226 leukemia 94.6% | OVCAR-8 ovarian 98% | OVCAR-5 ovarian 98.1% | OVCAR-4 ovarian 96.3% | SK-OV-3 ovarian 97.2% | IGROV1 ovarian 94.1% | OVCAR-3 ovarian 95.4% | HS 578T breast 106% | NCI/ADR-RES ovarian 99.8% | T-47D breast 94.6% | BT-549 breast 99.3% | MDA-MB-435 melanoma 99.1% | SW-620 colon 110% | MCF7 breast 92.3% | HCT-116 colon 95.8% | HCC-2998 colon 103% | KM12 colon 99.3%

c1ccc2cc3nc4cc5ccccc5cc4nc3cc2c1
inactive: RPMI-8226 leukemia 58.6% | OVCAR-8 ovarian 84.8% | OVCAR-5 ovarian 91.6% | OVCAR-4 ovarian 104% | SK-OV-3 ovarian 97.3% | IGROV1 ovarian 86.7% | OVCAR-3 ovarian 96.7% | HS 578T breast 102% | NCI/ADR-RES ovarian 73.4% | T-47D breast 94.3% | BT-549 breast 105% | MDA-MB-435 melanoma 119% | SW-620 colon 84.1% | MCF7 breast 81.9% | HCT-116 colon 72.3% | HCC-2998 colon 96.4% | KM12 colon 85.4%

COc1cc(C(=O)c2cc(C)c3[nH]c4ccc(Cl)cc4c3c2C)cc(OC)c1OC
inactive: RPMI-8226 leukemia 22.4% | OVCAR-8 ovarian 28.5% | OVCAR-5 ovarian 42.3% | OVCAR-4 ovarian 56.4% | SK-OV-3 ovarian 45.7% | HS 578T breast 43.5% | T-47D breast 70.4% | BT-549 breast 14.4% | SW-620 colon 25.7% | MCF7 breast 13.9% | HCC-2998 colon 14.2%
active: IGROV1 ovarian 9.24% | OVCAR-3 ovarian -35.7% | NCI/ADR-RES ovarian 0.863% | MDA-MB-435 melanoma -21.7% | HCT-116 colon 3.67% | KM12 colon -5.01%

O=c1[nH]ccc2nc(N3CCC(O)CC3)nc(Nc3ccc(N4CCOCC4)cc3)c12
inactive: RPMI-8226 leukemia 80.9% | OVCAR-8 ovarian 85.5% | OVCAR-5 ovarian 42.6% | OVCAR-4 ovarian 112% | SK-OV-3 ovarian 14.9% | IGROV1 ovarian 47.3% | OVCAR-3 ovarian 101% | HS 578T breast 45.7% | NCI/ADR-RES ovarian 95.2% | T-47D breast 73% | BT-549 breast 29.7% | MDA-MB-435 melanoma 40.6% | SW-620 colon 39.6% | MCF7 breast 44.2% | HCT-116 colon 22.8% | HCC-2998 colon 80.3%
active: KM12 colon 8.57%

C=C(C)[C@@H]1CC=C2c3sc(-c4ccc(C)cc4)nc3C[C@@H](C)[C@]2(C)C1
inactive: RPMI-8226 leukemia 109% | OVCAR-8 ovarian 99.3% | OVCAR-5 ovarian 101% | OVCAR-4 ovarian 98.2% | SK-OV-3 ovarian 97.5% | IGROV1 ovarian 109% | OVCAR-3 ovarian 104% | HS 578T breast 100% | NCI/ADR-RES ovarian 106% | T-47D breast 95.4% | BT-549 breast 109% | MDA-MB-435 melanoma 101% | SW-620 colon 103% | MCF7 breast 96.9% | HCT-116 colon 105% | HCC-2998 colon 115% | KM12 colon 101%

COc1ccc(/C=C/c2c(C(=O)/C=C/c3ccc(F)cc3)c(C)nc3ccccc23)cc1
inactive: OVCAR-8 ovarian 41.3% | OVCAR-5 ovarian 50.9% | OVCAR-4 ovarian 56% | SK-OV-3 ovarian 75.9% | IGROV1 ovarian 38.8% | OVCAR-3 ovarian 37.5% | HS 578T breast 70.5% | NCI/ADR-RES ovarian 33.1% | T-47D breast 30.6% | BT-549 breast 67.5% | MDA-MB-435 melanoma 41% | SW-620 colon 15.7% | MCF7 breast 17% | HCC-2998 colon 34.6% | KM12 colon 58.3%
active: RPMI-8226 leukemia -8.58% | HCT-116 colon 3.18%

COc1cccc(-c2nc3sccn3c2/C=C/C(=O)c2ccc(C(F)(F)F)cc2)c1
inactive: RPMI-8226 leukemia 46.5% | OVCAR-8 ovarian 81.1% | OVCAR-5 ovarian 92.5% | OVCAR-4 ovarian 92.9% | SK-OV-3 ovarian 77.3% | IGROV1 ovarian 92.8% | OVCAR-3 ovarian 78.9% | HS 578T breast 80% | NCI/ADR-RES ovarian 89.8% | T-47D breast 64.1% | BT-549 breast 87.3% | MDA-MB-435 melanoma 73.3% | SW-620 colon 66.3% | MCF7 breast 65% | HCT-116 colon 48.4% | HCC-2998 colon 102% | KM12 colon 73.1%

COc1ccc(CNC(=O)C(O)C(Cc2ccccc2)NC(=O)c2[nH]c3ccccc3c(=O)c2C)cc1OC (centres undefined)
inactive: RPMI-8226 leukemia 111% | OVCAR-8 ovarian 103% | OVCAR-5 ovarian 98.1% | OVCAR-4 ovarian 111% | SK-OV-3 ovarian 103% | IGROV1 ovarian 112% | OVCAR-3 ovarian 111% | HS 578T breast 97.4% | NCI/ADR-RES ovarian 107% | T-47D breast 97.8% | BT-549 breast 104% | MDA-MB-435 melanoma 101% | SW-620 colon 113% | MCF7 breast 99.7% | HCT-116 colon 106% | HCC-2998 colon 117% | KM12 colon 105%

COc1ccc(S(=O)(=O)NCCNc2nccc(-c3c(-c4cccc(F)c4)nc4sccn34)n2)cc1
inactive: RPMI-8226 leukemia 27.8% | OVCAR-8 ovarian 36.6% | OVCAR-5 ovarian 62.9% | OVCAR-4 ovarian 38.9% | SK-OV-3 ovarian 54.3% | IGROV1 ovarian 14.8% | OVCAR-3 ovarian 49.1% | HS 578T breast 31.4% | NCI/ADR-RES ovarian 30.3% | T-47D breast 25% | BT-549 breast 47% | MDA-MB-435 melanoma 14.7% | SW-620 colon 52.6% | MCF7 breast 17.1% | HCT-116 colon 19.7% | HCC-2998 colon 52.9% | KM12 colon 18.3%

COc1cc(C2NC(=O)c3ccccc3N2)ccc1OCCCCCOc1c(OC)cc(C2=NOC(c3cc(OC)c(OC)c(OC)c3)C2)cc1OC (centres undefined)
active: RPMI-8226 leukemia -22.2% | BT-549 breast 1.13%
inactive: OVCAR-8 ovarian 88.2% | OVCAR-5 ovarian 103% | OVCAR-4 ovarian 28.8% | SK-OV-3 ovarian 93.8% | IGROV1 ovarian 15.2% | OVCAR-3 ovarian 78.6% | HS 578T breast 102% | NCI/ADR-RES ovarian 65% | T-47D breast 39.8% | MDA-MB-435 melanoma 23.3% | SW-620 colon 92.8% | MCF7 breast 32.3% | HCT-116 colon 60% | HCC-2998 colon 80.5% | KM12 colon 91.2%

CCc1c2c(nc3ccc(OC(=O)NCc4ccc(B5OC(C)(C)C(C)(C)O5)cc4)cc13)-c1cc3c(c(=O)n1C2)COC(=O)[C@]3(O)CC
inactive: RPMI-8226 leukemia 10.1% | IGROV1 ovarian 11% | HS 578T breast 23.4%
active: OVCAR-8 ovarian 4.49% | OVCAR-5 ovarian -12.3% | OVCAR-4 ovarian 6.46% | SK-OV-3 ovarian -1.86% | OVCAR-3 ovarian -24.7% | NCI/ADR-RES ovarian -6.58% | T-47D breast 4.82% | BT-549 breast 4.12% | MDA-MB-435 melanoma -35.2% | SW-620 colon 8.04% | MCF7 breast 2.39% | HCT-116 colon 2.81% | HCC-2998 colon -8.14% | KM12 colon -5.38%
